Molecules are shown by their SMILES. About 3,100 (55%) of roughly 5,600 compounds were called active. Inconclusive results (about 3%) are left out. The set was probably picked from earlier hits. The list is a sample of the results. Values without a mark were called inactive.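 The calls were made as follows: active = mean loss of cell viability signal at or above a set limit, and enough replicates individually reaching it; inconclusive = meets only the mean limit or only the replicate share; inactive = meets neither condition.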

As a reminder, the inhibition is the drop in the measured response relative to a control, in per cent.

The nature of this assay: NIH/3T3 fibroblast cytotoxicity, confirmation, cytotoxicity control, cell-based, cherry-pick, single point, set 2 (AID 651744).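 Also: 0% = median of neutral control wells and 100% = median of positive control wells.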 As to conditions: NIH/3T3 viability, CellTiter-Glo ATP luminescence, 90 h; at 24.9 µM; active compounds read high. A general note: ATP-based viability assays read luminescence as a measure of living cells.
With `O=C(c1ccccn1)N1CC[C@@H]2[C@H]1c1cc(-c3ccccc3)ccc1N[C@@H]2CO`, the inhibition is 7.5%.
The figure for `Cc1cccc(-c2ccc([C@H]3[C@@H](CO)N4CCCCN(Cc5cncnc5)C[C@H]34)cc2)c1` is 102% (active); for `C[C@@H]1CN([C@H](C)CO)C(=O)c2cc(-c3cncnc3)cnc2O[C@H]1CN(C)C(=O)Nc1ccc2c(c1)OCO2` it is 2.69%.
In the case of `COCC#Cc1ccc([C@@H]2[C@H](CO)N3CCCCN(C(=O)CN(C)C)C[C@@H]23)cc1` it was -6.74%; in that of `O=C(c1cccnc1)N1CCCCN2[C@@H](CO)[C@H](c3ccc(C#Cc4ccccc4)cc3)[C@@H]2C1`, 66.5% (active); in that of `C[C@@H]1CN([C@H](C)CO)C(=O)c2cc(NS(=O)(=O)c3ccc(Cl)cc3)ccc2O[C@@H](C)CCCCO[C@H]1CN(C)Cc1ccccc1`, 103% (active).
For the compound `COc1ccc(C#Cc2cnc3c(c2)C(=O)N([C@@H](C)CO)C[C@H](C)[C@@H](CN(C)C(C)=O)O3)cc1`, the inhibition is 45.4% (active).
The figure for `C[C@@H]1CN([C@H](C)CO)C(=O)CCCn2nncc2CO[C@@H]1CN(C)Cc1ccc(C(=O)Nc2ccccc2N)cc1` is 9.3%.
In the case of `CC(C)NC(=O)N1[C@H](C#N)[C@H](c2ccc(C#CC3CCCCC3)cc2)[C@H]1CO` it was 67.4% (active); in that of `N#Cc1cccc(-c2ccc([C@H]3[C@H](CO)N4CCCCN(C(=O)Nc5cccc(F)c5)C[C@@H]34)cc2)c1`, 105% (active).
In the case of `O=S(=O)(c1ccccc1)N1CC[C@@H]2[C@H]1c1cc(C#Cc3cccc(F)c3)ccc1N[C@@H]2CO` it was 72.4% (active).
In the case of `COc1ccc(NC(=O)N(C)C[C@H]2OCCCC[C@H](C)Oc3ccc(NC(=O)Nc4ccc(C(F)(F)F)cc4)cc3C(=O)N([C@@H](C)CO)C[C@@H]2C)cc1`, the inhibition was 20.7%.
In the case of `O=C(Nc1cccc(F)c1)N1CCCCN2[C@H](CO)[C@H](c3ccc(C#CC4CC4)cc3)[C@@H]2C1` it was 22.3%; in that of `C[C@H]1CCCCO[C@H](CN(C)Cc2ccc(C(F)(F)F)cc2)[C@@H](C)CN([C@@H](C)CO)C(=O)c2cc(NC(=O)C3CCCCC3)ccc2O1`, 25.9% (active).
For the compound `CC(C)CC#Cc1cnc2c(c1)C(=O)N([C@@H](C)CO)C[C@@H](C)[C@H](CN(C)C(=O)Cc1ccncc1)O2`, the inhibition is 36.6% (active).
In the case of `C[C@@H]1CN([C@H](C)CO)S(=O)(=O)c2ccc(-c3cccc(C#N)c3)cc2O[C@@H]1CN(C)C(=O)Nc1ccccc1F` it was 77.8% (active); in that of `Cc1ccc(S(=O)(=O)N(C)C[C@@H]2OCCCC[C@@H](C)Oc3ccc(NS(=O)(=O)c4ccc(F)cc4)cc3C(=O)N([C@H](C)CO)C[C@H]2C)cc1`, -22.2%; in that of `N#C[C@@H]1[C@@H](c2ccc(/C=C/c3ccccc3)cc2)[C@@H](CO)N1C(=O)C1CC1`, 48.2% (active).
As for `Cc1noc(C)c1S(=O)(=O)Nc1ccc2c(c1)C(=O)N([C@@H](C)CO)C[C@@H](C)[C@H](CN(C)S(=O)(=O)c1ccc(Cl)cc1)OCCCC[C@H](C)O2`, the inhibition was -2.59%.
For `CN1C(=O)c2cc(NC(=O)c3cnccn3)ccc2OC[C@@H]2O[C@H](CC(=O)N[C@@H]3CCN(Cc4ccccc4)C3)CC[C@@H]21`, the inhibition was -11.4%.
The figure for `COc1ccc(NC(=O)N(C)C[C@@H]2OCCCC[C@@H](C)Oc3ccc(NS(=O)(=O)c4ccc(Cl)cc4)cc3C(=O)N([C@H](C)CO)C[C@H]2C)cc1` is -14.7%.
As to `COc1ccc(NC(=O)Nc2ccc3c(c2)C(=O)N([C@H](C)CO)C[C@H](C)[C@H](CN(C)S(=O)(=O)c2ccc(Cl)cc2)OCCCC[C@H](C)O3)cc1`, the inhibition is 3.56%.
The figure for `O=C(c1ccc(F)cc1)N1CCCCN2[C@H](C1)[C@@H](c1ccc(C#CC3(O)CCCC3)cc1)[C@@H]2CO` is 18%; for `COc1cccc(S(=O)(=O)N2CCCCN3[C@H](C2)[C@H](c2ccc(C#CC(C)C)cc2)[C@@H]3CO)c1` it is 26.4%; for `Cc1noc(C)c1S(=O)(=O)Nc1ccc2c(c1)C(=O)N([C@@H](C)CO)C[C@H](C)[C@@H](CN(C)C(=O)Nc1cccc3ccccc13)OCCCC[C@H](C)O2` it is 13.2%.
For `Cc1ccccc1S(=O)(=O)N1CC[C@H]2[C@H](CO)Nc3ccc(-c4cccc(F)c4)cc3[C@H]21`, the inhibition was 105% (active).
The figure for `C[C@H]1CN([C@@H](C)CO)S(=O)(=O)c2ccc(C3=CCCCC3)cc2O[C@@H]1CN(C)Cc1ccccc1` is 106% (active); for `Cc1noc(C)c1S(=O)(=O)N(C)C[C@H]1Oc2ccc(N(C)C)cc2CC(=O)N([C@H](C)CO)C[C@@H]1C` it is -3.27%; for `C[C@@H]1CN([C@@H](C)CO)S(=O)(=O)c2ccc(C#Cc3ccc(F)cc3)cc2O[C@H]1CN(C)S(C)(=O)=O` it is 64.1% (active).
Turning to `CN1c2ccc(-c3ccccc3)cc2[C@@H]2[C@@H](CCN2C(=O)c2ccncc2)[C@@H]1CO`, the inhibition was 18.7%.
As to `CC(=O)NC[C@@H]1[C@@H](c2ccc(-c3ccccc3F)cc2)[C@@H](CO)N1C(=O)C1CC1`, the inhibition was -15.5%.
Turning to `C[C@@H]1CCCCO[C@H](CN(C)C(=O)Nc2ccc(C(F)(F)F)cc2)[C@H](C)CN([C@H](C)CO)C(=O)c2cc(NC(=O)Nc3ccc(C(F)(F)F)cc3)ccc2O1`, the inhibition is -27.4%.
The figure for `C[C@H](CO)N1C[C@H](C)[C@H](CN(C)S(=O)(=O)c2ccccc2)Oc2ncc(-c3cccc(C(F)(F)F)c3)cc2C1=O` is 41.1% (active).
In the case of `CCCN(C)C[C@H]1Oc2cc(C#CC3CCCC3)ccc2S(=O)(=O)N([C@H](C)CO)C[C@@H]1C` it was 105% (active).
In the case of `COCC(=O)N1[C@H](CO)[C@@H](c2ccc(C#Cc3ccccc3F)cc2)[C@@H]1C#N` it was 19.1%; in that of `COc1ccc(S(=O)(=O)Nc2ccc3c(c2)C(=O)N([C@H](C)CO)C[C@@H](C)[C@@H](CN(C)CC2CCCCC2)OCCCC[C@@H](C)O3)cc1`, 107% (active).
For `C[C@@H]1CN([C@H](C)CO)S(=O)(=O)c2ccc(-c3cccc(F)c3)cc2O[C@H]1CN(C)S(=O)(=O)c1ccc(F)cc1`, the inhibition is 60.5% (active).
For the compound `C[C@@H]1CCCCO[C@H](CN(C)C(=O)NC2CCCCC2)[C@H](C)CN([C@H](C)CO)C(=O)c2cc(NC(=O)Nc3ccc(F)cc3)ccc2O1`, the inhibition was 1.83%.
